Only some compounds are listed: those with a hit (about 11% of all), similar ones and a draw of the others.
RORgamma inh = qHTS for inhibitors of ROR gamma transcriptional activity | Nuclear receptor ROR-gamma (Mus musculus), P51450 | Drosophila S2 Gal4-RORgamma UAS-luciferase reporter, 20 h | Potency, µM (titrated, usually from 53.6 µM), without a hit: at the highest dose activity change, negative = inhibition, usual class: inhibitors | 5.4% of 310,000 active | AID 2551, 2010; further: potency means the concentration at half of the fitted maximal effect; on the % scale 0 is the no-effect control and ±100 the full control effect; nearly all actives have a fitted effect of over 60% in size
Target sequence (P51450 whole entry, looked up, the tested form may be a part): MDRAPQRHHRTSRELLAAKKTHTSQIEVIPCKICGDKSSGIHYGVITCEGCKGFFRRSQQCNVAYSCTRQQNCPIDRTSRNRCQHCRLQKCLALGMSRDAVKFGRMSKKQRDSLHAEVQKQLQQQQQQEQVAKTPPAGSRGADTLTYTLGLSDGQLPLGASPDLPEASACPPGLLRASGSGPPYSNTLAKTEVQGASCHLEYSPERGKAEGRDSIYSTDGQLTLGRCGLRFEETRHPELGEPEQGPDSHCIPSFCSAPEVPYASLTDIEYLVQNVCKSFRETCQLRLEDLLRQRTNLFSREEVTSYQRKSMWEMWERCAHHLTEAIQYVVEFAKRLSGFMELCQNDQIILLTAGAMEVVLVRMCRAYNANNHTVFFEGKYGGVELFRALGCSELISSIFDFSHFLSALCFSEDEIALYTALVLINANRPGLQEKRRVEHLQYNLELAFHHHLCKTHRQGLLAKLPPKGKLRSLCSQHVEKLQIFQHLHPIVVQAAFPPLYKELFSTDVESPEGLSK
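Compounds are pin-transferred onto Drosophila Schneider cells expressing a copper-inducible Gal4–ROR gamma transactivation domain fusion. After 1 hr, copper sulfate is added to 700 uM final; luciferase is read 20 hr later.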
SW480 rerep = A quantitative high throughput screen for small molecules that induce DNA re-replication in SW480 colon adenocarcinoma cells; SW480 DNA re-replication, Hoechst DNA content imaging, 48 h; Potency, µM (doses to about 46.1 µM), without a hit: at the top dose re-replication activation, hits mostly activators; 1.8% of 340,000 active; AID 624297, 2012; further: potency means the concentration at half of the fitted maximal effect; % of control where 0% means no effect; nearly all actives have a fitted effect of over 55% in size
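Per well, 250 cells were exposed to pinned compound for 48 hr. Nuclear DNA was visualised with Hoechst (40 min, 37 C) and total object intensity recorded by fluorescence scanning.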
IL1B secr inh = qHTS for Inhibitors of Inflammasome Signaling: IL-1-beta AlphaLISA Primary Screen | 4.7% of 360,000 active | THP-1 LPS/ATP IL-1B secretion, AlphaLISA, 16 h; hits give low values | activity change, % at 57.5 µM | AID 743279, 2014; in the data active means activity change below about -50%; inconclusive means mostly about -30% to -49%; further: on the % scale 0 is the no-effect control and ±100 the full control effect
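THP-1 cells pretreated 1 hr with compounds (up to 57.5 uM final), then stimulated with LPS (250 ng/mL final) plus ATP (1.25 mM final); secreted IL-1B measured by AlphaLISA after 16 hr, decreased signal indicating inhibition.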
MCF10A rereplic = A quantitative high throughput screen for small molecules that induce DNA re-replication in MCF 10a normal breast cells. MCF 10A DNA re-replication, Hoechst nuclear intensity, 48 h. Potency, µM (doses to about 46.1 µM), without a hit: at the top dose activity, positive = re-replication, actives largely listed as activators. 2.9% of 350,000 active. AID 624296, 2012; further: potency means the concentration at half of the fitted maximal effect; % of control where 0% means no effect; nearly all actives have a fitted effect of over 50% in size
Gal4-VP16 FLuc = VP16 counterscreen qHTS for inhibitors of ROR gamma transcriptional activity | Drosophila S2 Gal4-VP16 UAS-luciferase, luminescence, 20 h | Potency, µM (top dose mostly 53.6 µM), for inactives: at the highest dose activity, negative = inhibition, actives largely listed as inhibitors | 3.5% of 310,000 active | AID 2546, 2010;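 further: Gal4-VP16 expression switched on by copper sulfate through the metallothionein promoter; potency means the concentration at half of the fitted maximal effect; on the % scale 0 is the no-effect control and ±100 the full control effect; nearly all actives have a fitted effect of over 50% in size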
Numbers without * were called inactive; u = inconclusive; x = no result shown; ! = a repeat was not active; [ ] = another dose, or the depositor's remark. Unless noted, the call rests on the fitted dose curve; in most records, active means well fitted curve in the direction sought with a large enough effect; inconclusive means small, poorly fitted or top-dose-only effect, or another doubt; inactive means no such curve, though single readings can be large; an effect the other way counts as inactive or inconclusive.

SMILES	RORgamma inh	SW480 rerep	IL1B secr inh	MCF10A rereplic	Gal4-VP16 FLuc
Cc1onc(-c2c(F)cccc2Cl)c1C(=O)NC1C(=O)N2C1SC(C)(C)C2C(=O)O (stereo not given)	-14%[10 µM]	-5%	x	4%	1%
Cc1cccc(NC(=S)NNc2ncc(C(F)(F)F)cc2Cl)c1	16µM*	4%	-14	24%	13µM*
CCOC(=O)CS(=O)(=O)c1nc(-c2ccccc2)cc(C(F)(F)F)n1	2.8µM*	2.6µM*	-125*	u	5µM*
CC(C)CN1CCC2(CC1)CCN(C(=O)c1cc(C(F)(F)F)cc(C(F)(F)F)c1)CC2	-8%	x	x	x	-4%
COc1ccc(OC)c(-c2csc(NC(=O)Cc3ccc(F)cc3)n2)c1	-5%	u	-69*	u	-14%
O=C(NCC(O)CO)c1ccc2[nH]c3ccccc3c2c1 (stereo not given)	6%	-3%	-6	-6%	-14%
O=C(NCc1ccccn1)c1ccc(Cn2c(=S)[nH]c3ccc(Br)cc3c2=O)cc1	-2%	3%	12	u	-2%
Cc1ccc(-c2nn3c(C)nnc3c3ccccc23)cc1S(=O)(=O)NC(C)(C)CO	-44%	0%	98	11µM*	6%
CC(=O)OC1CCC2(C)C(CCC3C4CC=C(C(C)=O)C4(C)OC(=O)CC32)C1 (stereo not given)	x	x	-107*	x	x
CCOc1ccc(NC(=S)Nc2ccc3nsnc3c2)cc1	-91%	21µM*	3	u	u
CC(C)(C)c1ccc(-c2noc(CCC(N)=O)n2)cc1	u	u	14	-181%[0.0737 µM]	-17%
CC(C)N(C(=O)CSc1nc2ccccc2n1Cc1ccc(F)cc1)C(C)C	u	4%	-62*	22%	u
CCOC(=O)c1c(NC(=S)Nc2cc([N+](=O)[O-])ccc2OC)sc2c1CCCCC2	5.6µM*	x	x	x	4µM*
O=C(NCCc1c[nH]c2ccccc12)C1CCC(Cn2c(=S)[nH]c3ccccc3c2=O)CC1 (stereo not given)	7.1µM*	9%	-18	u	13µM*
COc1ccc(S(=O)(=O)Nc2c(F)cccc2F)cc1	2%	-8%	-1	-32%	-7%
COc1cccc(C(=O)Nc2nnc(S(=O)(=O)N(C)Cc3ccccc3)s2)c1	32%	12µM*	4	3%	-7%
CCOc1ccc(-n2c(SCC(=O)Nc3ccc(Br)cc3)nc3n[nH]c(C)c3c2=N)cc1	u	u	-1	15µM*	u
CC(=O)N1C2(C=CC1(C)C(=O)NCc1cc(F)cc(C(F)(F)F)c1)CCCCC2 (stereo not given)	u	x	x	x	-3%
Cc1cc(O)c(C(C)(C)C)cc1Sc1cc(C(C)(C)C)c(O)cc1C	10µM*	x	x	x	u
CCC(=O)Nc1ccc2c(c1)OC[C@@H](C)N(Cc1cccc(F)c1)C[C@@H](C)[C@@H](OC)CN(C)C2=O	x	x	4	x	x
CCCNC(=O)C1(C)CCCN(Cc2cc(-c3ccccc3)nn2C)C1 (stereo not given)	x	x	-8	x	x
O=C(c1cc(-c2ccccc2Cl)nc2ccccc12)N1CCOCC1	18%	-2%	0	-4%	3%
C(=N\Nc1nc(N2CCCC2)nc(N2CCCC2)n1)/c1ccccc1OCc1ccccc1	2.8µM*	u	u	3%	-21%
COC(=O)N/N=C(\C)c1ccc(OC(F)F)cc1	6%	-4%	-9	1%	-15%
COc1ccc(C(=O)N2CCC3(CCCN(C(=O)Nc4cccc(C#N)c4)C3)CC2)cc1	16%	x	x	x	0%
SMILES	RORgamma inh	SW480 rerep	IL1B secr inh	MCF10A rereplic	Gal4-VP16 FLuc
CCN1CCc2c(sc(NC(=O)Cc3ccccc3)c2C(N)=O)C1	-3%	-1%	-6	-4%	-7%
O=C1[C@@H]2Cc3c([nH]c4ccccc34)C(c3cccc(Br)c3)N2C(=O)CN1C1CCN(Cc2ccccc2)CC1 (stereo not given in full)	u	u	-64*	u	u
Cc1cccc(NC(=S)NC(=O)c2cc(-c3ccccc3)nc3ccccc23)c1	2µM*	-8%[9.22 µM]	15	-19%	5.6µM*
CCN(CC)C(=O)CSc1nc2cc(S(=O)(=O)N3CCOCC3)ccc2n1CC	2%	-4%	0	1%	-2%
Cc1ccc(N=Nc2ccc(O)cc2)c(Br)c1	2.8µM*	0%	-86*	27%	u
CC(C)(C)c1cc(NC(=O)COC(=O)c2ccc(O)cc2O)n(-c2ccccc2)n1	x	-5%	-56*	11%	x
Cc1noc(/C=C/Nc2ccc(F)cc2F)c1[N+](=O)[O-]	u	-3%	-13	-4%	-6%
CC(=O)N(c1ccccc1)c1ccccc1[N+](=O)[O-]	x	x	25	x	x
CC(=O)OC1CC[C@]2(C)C(=CCC3C4CCC(C(C)CCCC(C)C)[C@]4(C)CCC32)C1 (stereo not given in full)	0%	x	x	x	12%
COC(=O)c1cc(C(=O)OCC(=O)N2CCCCC2)cc([N+](=O)[O-])c1	x	-3%	25	-1%	x
Nc1ccc2c(c1)C(=O)C(=O)c1ccccc1-2	1.8µM*	3.7µM*	-122*	u	2.8µM*
CCOC(OCC)c1cn(Cc2ccc(C(=O)c3ccccc3)cc2)nn1	u	127%	41	u	18µM*
CCN1C(=O)C(=O)N(CC(=O)Nc2ccccc2OC(F)F)C1=O	x	1%	9	-2%	x
Cc1ccc(S(=O)(=O)N(C)C)cc1NC(=O)CSc1nncs1	x	-7%	12	-2%	x
Cc1ccc(S(=O)(=O)N2[C@@H](c3cccc(Cl)c3)C(C(=O)OC(C)(C)C)=CC[C@H]2c2cccc(Cl)c2)cc1	x	x	6	x	x
Cc1sc(N/N=C/C=C/c2ccccc2)nc1-c1ccccc1	3.5µM*	14%	-20	u	u
NCCCCCNC(=O)c1[nH]cnc1C(=O)N[C@@H](Cc1ccccc1)C(=O)OCc1ccccc1	x	-9%	23	15%	x
N#CC(Sc1ccccn1)c1ccc(Cl)cc1 (stereo not given)	-20%	-4%	-100*	3%	0%
COC(=O)C1=NN(C(=O)c2ccc(C)cc2)C(O)(c2ccc(Cl)cc2)C1 (stereo not given)	-35%	-4%	25	23%	-6%
CC(=O)N(C)c1ccc(C=C2C=Cc3ccccc32)cc1	x	u	-78*	u	x
CCCCc1oc2ccccc2c1C(=O)c1cc(I)c(OCCN(CC)CC)c(I)c1	x	23µM*!	-9	9.2µM*!	x
Cn1cccc1C(=O)NCCc1ccccc1	10µM*	-20%	-8	4%	13µM*
Cc1ccc(O)c(-c2[nH]ncc2C(=O)c2ccc(Cl)cc2)c1	-15%	7%	-86*	-4%	4%
CCCCc1c(Cc2ccccc2)ncn1CCc1ccccc1OC	x	x	-58*	x	x
CCOc1ccc(NC(=O)CN(C)C(=O)CCc2nc3ccccc3c(=O)[nH]2)cc1OCC	x	x	9	x	x

Screens: PubChem BioAssay, National Center for Advancing Translational Sciences (NCATS)
